Source: PubChem BioAssay
Inconclusive results are not listed. Activity calls are given as the source filed them.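 The calls were made as follows, unless noted: active = efflux inhibition above 0.42, the validation set average plus 4 SD; inconclusive = no clear call, values can overlap the other calls; inactive = the rest.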

Legend:
[1] = rapamycin-like changes in RPL19A-GFP expression – cell-based, S. cerevisiae, multiplex flow cytometry, primary screen (AID 1862; in the data active = percent of DMSO control GFP below about 86%;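 also: lower values mimic rapamycin by blocking the RPL19A rise seen in DMSO cells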); conditions: S. cerevisiae RPL19A-GFP strain, flow cytometry fluorescence, 3 h; at 10 µM; stronger effect = lower value
[2] = TOR pathway GLN3 branch reporter MEP2-GFP changes – S. cerevisiae, multiplex flow cytometry, primary screen (AID 1867;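 active = GFP response, as percent of the DMSO control, above the screen-wide mean plus 3 SD, about 139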;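 also: median GFP channel fluorescence of barcode-gated MEP2-GFP cells measured by flow cytometry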); conditions: S. cerevisiae MEP2-GFP strain, 3 h, at 10 µM, stronger effect = higher value, 100% means same as DMSO wells
[3] = TOR pathway RTG branch CIT2 reporter changes – S. cerevisiae, GFP fusion, multiplex flow cytometry, primary screen (AID 1870;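 active = percent response above a set limit, the screen-wide mean plus 3 SD, cut at about 130% in these data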;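 also: barcoded CIT2-GFP strain pooled with four other GFP strains with rapamycin as positive control; median GFP fluorescence per well over plate mean of DMSO wells so 100% = DMSO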); conditions: S. cerevisiae CIT2-GFP expression, 3 h, at 10 µM, stronger effect = higher value
[4] = TOR pathway LAP4-GFP level changes – S. cerevisiae, multiplex flow cytometry, primary screen (AID 1873;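 active = GFP signal, as percent of the solvent control, above the screen mean plus 3 SD, about 149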); conditions: S. cerevisiae LAP4-GFP expression, 3 h, at 10 µM, stronger effect = higher value
[5] = yeast AGP1-GFP level changes, GLN3 branch – cell-based, multiplex flow cytometry, S. cerevisiae, primary screen (AID 1887;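 active = GFP signal above the screen-wide mean plus 3 SD, that is over about 124.5% of the solvent control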;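 also: AGP1-GFP fusion strain of S. cerevisiae within a five-strain barcoded multiplex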); conditions: 3 h, at 10 µM, stronger effect = higher value
[6] = reduced mouse 2C T cell binding to pMHC/ICAM-1 vesicles – MLPCN validation set, flow cytometry, LFA-1/ICAM-1 modulator project, pilot screen (AID 2523;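 active = response below a set limit, under 55% cells CD8-positive and vesicle-bound, and CD8 cells' 90th-percentile brightness under 279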;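 as to vesicle binding response: mean PE anti-B7-1 fluorescence of CD8+ cells relative to row control; 100% = QL9-loaded vesicles with DMSO vehicle in the same plate row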); conditions: 2C mouse CD8+ T cells, at 7 µM, stronger effect = lower value; double positive events: measured here: CD8+/vesicle+ event percentage
[7] = target: Integrin beta-1 (Homo sapiens) + Integrin alpha-4 (Homo sapiens) (UniProt P13612+P05556); assay: alpha4beta1 integrin LIBS antibody binding reduction – U937 cells, HUTS-21 mAb, flow cytometry, validation set, VLA-4 allosteric modulator project, pilot screen (AID 2674;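 active = inhibition above 50%, about 3 SD of the validation set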;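 also: antibody binding induced by the VLA-4 ligand LDV present at three times its Kd; 0% = LDV ligand with antibody and no compound and 100% = antibody without LDV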); conditions: HUTS-21 LIBS mAb binding, at 6.7 µM, stronger effect = higher value, binding induced by LDV ligand
Integrin beta-1 (Homo sapiens) + Integrin alpha-4 (Homo sapiens), sequence (P05556 whole entry, looked up): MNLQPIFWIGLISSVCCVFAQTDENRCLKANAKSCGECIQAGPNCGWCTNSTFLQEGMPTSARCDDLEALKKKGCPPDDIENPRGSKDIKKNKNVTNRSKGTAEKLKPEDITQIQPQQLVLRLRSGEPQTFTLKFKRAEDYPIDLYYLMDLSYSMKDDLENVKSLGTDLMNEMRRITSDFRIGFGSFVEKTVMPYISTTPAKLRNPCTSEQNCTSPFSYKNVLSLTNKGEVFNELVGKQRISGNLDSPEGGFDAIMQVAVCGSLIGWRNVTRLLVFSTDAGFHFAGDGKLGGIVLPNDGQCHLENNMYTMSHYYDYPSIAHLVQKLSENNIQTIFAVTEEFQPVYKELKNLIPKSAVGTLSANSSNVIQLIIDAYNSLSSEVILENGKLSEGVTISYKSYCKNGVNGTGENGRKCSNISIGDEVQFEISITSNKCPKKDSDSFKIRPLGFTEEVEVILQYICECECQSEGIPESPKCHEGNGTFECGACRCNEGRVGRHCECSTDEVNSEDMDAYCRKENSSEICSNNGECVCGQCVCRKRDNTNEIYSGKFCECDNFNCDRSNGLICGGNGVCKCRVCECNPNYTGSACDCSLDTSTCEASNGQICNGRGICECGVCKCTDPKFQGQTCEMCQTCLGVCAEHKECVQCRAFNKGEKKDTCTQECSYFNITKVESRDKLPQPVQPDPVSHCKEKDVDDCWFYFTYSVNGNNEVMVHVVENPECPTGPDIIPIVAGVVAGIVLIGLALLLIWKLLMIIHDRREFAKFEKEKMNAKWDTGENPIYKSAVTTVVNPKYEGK
Integrin beta-1 (Homo sapiens) + Integrin alpha-4 (Homo sapiens), sequence (P13612 whole entry, looked up): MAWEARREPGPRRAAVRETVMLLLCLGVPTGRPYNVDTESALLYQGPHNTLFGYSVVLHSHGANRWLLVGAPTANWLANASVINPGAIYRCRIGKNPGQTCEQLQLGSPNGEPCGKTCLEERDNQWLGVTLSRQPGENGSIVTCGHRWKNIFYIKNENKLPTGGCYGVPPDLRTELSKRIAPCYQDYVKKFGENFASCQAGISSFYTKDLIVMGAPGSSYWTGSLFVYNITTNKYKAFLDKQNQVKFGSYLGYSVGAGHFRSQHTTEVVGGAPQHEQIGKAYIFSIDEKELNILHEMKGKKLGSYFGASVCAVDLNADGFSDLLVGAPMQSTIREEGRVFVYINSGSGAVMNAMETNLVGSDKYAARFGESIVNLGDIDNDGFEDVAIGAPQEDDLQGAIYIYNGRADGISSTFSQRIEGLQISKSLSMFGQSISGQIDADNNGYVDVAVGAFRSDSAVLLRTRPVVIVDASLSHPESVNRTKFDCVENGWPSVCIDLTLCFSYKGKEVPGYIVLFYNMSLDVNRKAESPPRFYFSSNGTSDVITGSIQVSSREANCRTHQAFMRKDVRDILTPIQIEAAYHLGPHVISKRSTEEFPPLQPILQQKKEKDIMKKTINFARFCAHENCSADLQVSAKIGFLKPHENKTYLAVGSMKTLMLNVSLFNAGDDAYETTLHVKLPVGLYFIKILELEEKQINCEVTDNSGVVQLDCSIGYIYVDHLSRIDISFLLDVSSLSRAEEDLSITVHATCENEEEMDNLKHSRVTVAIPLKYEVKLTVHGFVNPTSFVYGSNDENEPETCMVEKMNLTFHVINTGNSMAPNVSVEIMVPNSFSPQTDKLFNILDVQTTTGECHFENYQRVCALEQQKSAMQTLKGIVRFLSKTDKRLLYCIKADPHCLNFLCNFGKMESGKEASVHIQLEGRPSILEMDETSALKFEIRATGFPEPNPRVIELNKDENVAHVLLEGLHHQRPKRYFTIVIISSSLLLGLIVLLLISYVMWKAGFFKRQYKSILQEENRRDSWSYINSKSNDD

[8] = calorie-restriction mimetic ROS inhibitors, yeast – validation compound set, pilot screen (AID 2706;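 active = superoxide response below 65% of plate, a cut near 3 SD across the whole screen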;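 also: yeast exposed to compound for one week at 30 degrees C before staining; 100% = mean of all compound wells on the same plate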); conditions: S. cerevisiae aging, superoxide DHE fluorescence; at 10 µM; stronger effect = lower value
[9] = target: Beta-adrenergic receptor kinase 1 (Homo sapiens) (UniProt P25098); assay: GRK2 binders displacing RNA aptamer, biochemical, validation, human GRK2, bead flow cytometry (AID 488806;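 active = aptamer binding inhibition above 30%, about 3 SD of noise from non-fluorescent compounds; inactive = inhibition at or below 30%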); conditions: bead-bound GRK2, FAM-aptamer displacement, at 10 µM, stronger effect = higher value
Beta-adrenergic receptor kinase 1 (Homo sapiens), sequence (P25098 whole entry, looked up): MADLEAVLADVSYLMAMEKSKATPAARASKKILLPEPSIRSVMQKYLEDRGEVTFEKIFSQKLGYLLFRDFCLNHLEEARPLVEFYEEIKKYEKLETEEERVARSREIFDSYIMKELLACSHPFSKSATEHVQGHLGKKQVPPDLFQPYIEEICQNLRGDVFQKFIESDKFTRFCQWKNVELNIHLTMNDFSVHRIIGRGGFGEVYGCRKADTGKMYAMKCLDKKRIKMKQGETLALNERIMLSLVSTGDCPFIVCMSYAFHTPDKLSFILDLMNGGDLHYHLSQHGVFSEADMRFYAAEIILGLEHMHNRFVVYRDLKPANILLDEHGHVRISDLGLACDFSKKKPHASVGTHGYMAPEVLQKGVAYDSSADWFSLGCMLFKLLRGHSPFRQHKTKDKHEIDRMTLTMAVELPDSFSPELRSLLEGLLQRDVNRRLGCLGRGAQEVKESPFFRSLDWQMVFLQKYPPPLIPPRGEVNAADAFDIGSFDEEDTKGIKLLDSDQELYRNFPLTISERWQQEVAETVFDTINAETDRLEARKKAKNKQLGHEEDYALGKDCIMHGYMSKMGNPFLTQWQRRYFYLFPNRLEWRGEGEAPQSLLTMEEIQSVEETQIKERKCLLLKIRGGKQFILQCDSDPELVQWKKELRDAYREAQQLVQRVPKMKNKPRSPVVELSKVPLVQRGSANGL

[10] = target: Beta-2 adrenergic receptor (Homo sapiens) (UniProt P07550); assay: agonist-induced loss of surface beta2AR – cell-based, FAP fluorogen, flow cytometry, validation set, pilot screen (AID 504459;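 active = percent response above 42, roughly 3 SD of non-fluorescent test compounds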;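 also: agonist-driven loss of surface beta2AR via internalization measured by FAP dye flow cytometry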); conditions: Am2.2-beta2AR cells, at 10 µM, stronger effect = higher value
Beta-2 adrenergic receptor (Homo sapiens), sequence (P07550 whole entry, looked up): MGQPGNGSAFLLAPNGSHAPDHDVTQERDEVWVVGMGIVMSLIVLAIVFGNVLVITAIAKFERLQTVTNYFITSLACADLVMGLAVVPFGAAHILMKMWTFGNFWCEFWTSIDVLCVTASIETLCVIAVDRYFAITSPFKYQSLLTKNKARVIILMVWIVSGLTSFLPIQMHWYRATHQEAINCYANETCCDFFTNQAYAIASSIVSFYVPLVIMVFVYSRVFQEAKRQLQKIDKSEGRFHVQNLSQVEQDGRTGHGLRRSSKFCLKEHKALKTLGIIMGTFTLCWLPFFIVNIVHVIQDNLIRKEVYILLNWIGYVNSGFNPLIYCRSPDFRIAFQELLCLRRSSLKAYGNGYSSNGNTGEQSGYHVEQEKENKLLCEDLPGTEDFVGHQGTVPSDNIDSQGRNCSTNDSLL

[11] = target: AP-2 complex subunit beta (Homo sapiens) (UniProt P63010); assay: beta-arrestin/AP2 interaction blockers – biochemical, validation set, GST-AP2 beads, flow cytometry, pilot screen (AID 504541;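 active = inhibition above 54%, about 3 SD of non-fluorescent compounds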;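 also: AP2 carries R879A mutation and is captured from E. coli lysate; bead-bound FITC arrestin peptide fluorescence measuring arrestin peptide binding to AP2; 0% = DMSO wells and 100% = excess unlabeled arrestin peptide control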); conditions: FITC arrestin peptide, at 10 µM, stronger effect = higher value, AP2 beta2 appendage fragment, R879A mutant
AP-2 complex subunit beta (Homo sapiens), sequence (P63010 whole entry, looked up, the tested form may be a part, one chain of several): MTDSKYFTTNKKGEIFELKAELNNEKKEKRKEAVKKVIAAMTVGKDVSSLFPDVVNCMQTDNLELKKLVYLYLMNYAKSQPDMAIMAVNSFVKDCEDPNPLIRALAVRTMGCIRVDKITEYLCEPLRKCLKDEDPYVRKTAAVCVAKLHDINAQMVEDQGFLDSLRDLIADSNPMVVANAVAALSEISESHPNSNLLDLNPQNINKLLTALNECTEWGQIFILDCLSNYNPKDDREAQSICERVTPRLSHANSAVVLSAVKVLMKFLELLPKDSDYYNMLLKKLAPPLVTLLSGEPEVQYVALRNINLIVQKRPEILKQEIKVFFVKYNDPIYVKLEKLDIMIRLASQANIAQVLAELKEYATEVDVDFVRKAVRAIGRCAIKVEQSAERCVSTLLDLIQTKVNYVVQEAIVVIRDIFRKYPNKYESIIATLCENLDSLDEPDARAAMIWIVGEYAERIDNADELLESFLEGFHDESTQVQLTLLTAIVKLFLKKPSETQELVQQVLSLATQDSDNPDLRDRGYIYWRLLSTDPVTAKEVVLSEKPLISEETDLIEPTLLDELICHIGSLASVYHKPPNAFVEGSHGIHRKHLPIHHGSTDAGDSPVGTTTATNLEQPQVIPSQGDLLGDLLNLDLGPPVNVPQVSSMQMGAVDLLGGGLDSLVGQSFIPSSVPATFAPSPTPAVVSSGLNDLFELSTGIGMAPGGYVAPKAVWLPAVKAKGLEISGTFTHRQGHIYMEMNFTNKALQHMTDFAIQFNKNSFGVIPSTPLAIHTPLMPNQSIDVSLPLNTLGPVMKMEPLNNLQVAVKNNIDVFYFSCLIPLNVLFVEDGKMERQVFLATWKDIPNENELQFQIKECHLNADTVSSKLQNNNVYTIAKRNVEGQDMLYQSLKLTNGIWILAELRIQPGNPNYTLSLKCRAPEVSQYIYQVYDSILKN

[12] = cytosolic pH regulators acting via V-ATPase – S. cerevisiae, pHLuorin, HTS validation (AID 504600; in the data active = response above about 15%;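 also: plate controls were DMSO for no effect and reference compound for full effect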); conditions: V-ATPase proton transport, at 10 µM, stronger effect = higher value
[13] = system: anti-desmoglein-3 scFv antibody binding to human DSG3; assay: blockers of pathogenic pemphigus antibody–desmoglein-3 binding – biochemical, validation compound set, bead-based, flow cytometry, pilot screen (AID 588368;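 active = binding below the plate cutoff, the plate median minus 3 SD, with a reading above zero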;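 also: signal is the median channel fluorescence of bead-bound GFP antibody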); conditions: Protein G beads, DSG3-Fc, scFv-GFP binding, at 10 µM, stronger effect = lower value
[14] = Nile Red efflux blockade in pump-expressing yeast – validation compound set, multiplex, phenotypic, pilot screen (AID 588506);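 also: Nile Red retained in cells so higher fluorescence means more efflux inhibition; 0 = negative control wells and 1 = enniatin B 25 µM full block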; conditions: S. cerevisiae pump-expressing triplex, Nile Red efflux flow cytometry; at 10 µM; stronger effect = higher value; the pumps come from Candida albicans
[15] = target: ATP-binding cassette sub-family B member 6 (Homo sapiens) (UniProt Q9NP58); assay: blockers of ABCB6-driven porphyrin uptake – K562-ABCB6 cells, flow cytometry, validation set, pilot screen (AID 588550;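 active = inhibition above the screen-wide mean plus 3 SD, about 51%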;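 also: 0% = DMSO wells and 100% = benzethonium chloride 70 µM positive control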); conditions: K562-ABCB6 porphyrin accumulation, 1 h, at 10 µM, stronger effect = higher value
ATP-binding cassette sub-family B member 6 (Homo sapiens), sequence (Q9NP58 whole entry, looked up): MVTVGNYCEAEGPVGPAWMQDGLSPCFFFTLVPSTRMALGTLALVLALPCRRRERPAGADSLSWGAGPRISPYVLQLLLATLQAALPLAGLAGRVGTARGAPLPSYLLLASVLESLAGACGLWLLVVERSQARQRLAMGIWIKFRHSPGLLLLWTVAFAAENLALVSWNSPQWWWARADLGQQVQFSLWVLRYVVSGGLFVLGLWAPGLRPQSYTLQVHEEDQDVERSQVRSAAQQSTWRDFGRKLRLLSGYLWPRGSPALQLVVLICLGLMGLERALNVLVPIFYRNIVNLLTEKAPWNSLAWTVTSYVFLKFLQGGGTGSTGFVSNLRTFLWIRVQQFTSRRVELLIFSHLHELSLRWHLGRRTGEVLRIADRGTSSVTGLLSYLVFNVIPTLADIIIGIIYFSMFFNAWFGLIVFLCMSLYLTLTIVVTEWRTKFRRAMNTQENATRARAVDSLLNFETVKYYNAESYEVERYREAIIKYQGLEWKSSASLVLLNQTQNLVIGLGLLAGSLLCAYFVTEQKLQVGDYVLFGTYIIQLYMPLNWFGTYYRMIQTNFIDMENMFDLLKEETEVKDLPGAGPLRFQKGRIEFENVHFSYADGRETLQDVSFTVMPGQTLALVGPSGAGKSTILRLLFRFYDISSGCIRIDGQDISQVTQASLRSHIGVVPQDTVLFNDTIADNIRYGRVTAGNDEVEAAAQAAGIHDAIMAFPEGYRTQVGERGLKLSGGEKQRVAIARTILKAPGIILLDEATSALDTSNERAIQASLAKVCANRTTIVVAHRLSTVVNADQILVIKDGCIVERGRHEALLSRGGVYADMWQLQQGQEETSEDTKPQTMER

[16] = AML differentiation inducers, ER-HoxA9 marrow cells – cell-based, GFP/MAC1 double positive, flow cytometry, validation set, primary screen (AID 588685;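 active = differentiation response of at least 50%, scaled between solvent and reference control, from cells with both markers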;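 also: compound exposure lasts four days before antibody staining and flow analysis; 0% = DMSO wells and 100% = 5 µM fulvestrant positive control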); conditions: stronger effect = higher value, normalized: vehicle 0, fulvestrant 100

COc1cc2[nH]c3c(=O)n(CCN4CCOCC4)cnc3c2cc1OC
inactive: percent of DMSO control GFP [1] 101% | GFP response vs DMSO [2] 96.3% | percent response of DMSO control [3] 101% | GFP response vs DMSO [4] 101% | GFP response, % of DMSO [5] 99.4% | vesicle binding response [6] 172% | inhibition [7] -7.25% | superoxide response (% of plate) [8] 98.5% | aptamer binding inhibition [9] 3% | response [10] -0.47% | inhibition [11] 13.5% | response [12] -1.31% | binding (% of control) [13] 102% | efflux inhibition (fraction of control) [14] -0.17 | inhibition [15] 5% | differentiation response [16] 4%
60.3%: double positive events [6]

CCc1nc(N)nc(N)c1-c1ccc(Cl)cc1
65.6%: double positive events [6]
inactive: percent of DMSO control GFP [1] 92.2% | GFP response vs DMSO [2] 112% | percent response of DMSO control [3] 102% | GFP response vs DMSO [4] 70.4% | GFP response, % of DMSO [5] 101% | vesicle binding response [6] 209% | inhibition [7] 5.49% | superoxide response (% of plate) [8] 87.5% | aptamer binding inhibition [9] 0% | response [10] -2.3% | inhibition [11] 1.62% | response [12] 1.08% | binding (% of control) [13] 137% | efflux inhibition (fraction of control) [14] 0.23 | inhibition [15] 10% | differentiation response [16] -3.28%

COC(=O)c1cc(COc2ccc3ccc(=O)oc3c2)c(C)o1
59.9%: double positive events [6]
inactive: percent of DMSO control GFP [1] 105% | GFP response vs DMSO [2] 104% | percent response of DMSO control [3] 101% | GFP response vs DMSO [4] 109% | GFP response, % of DMSO [5] 92.4% | vesicle binding response [6] 120% | inhibition [7] -15.8% | superoxide response (% of plate) [8] 108% | aptamer binding inhibition [9] 1% | response [10] 7.33% | inhibition [11] -2.54% | response [12] -7.29% | binding (% of control) [13] 102% | efflux inhibition (fraction of control) [14] 0.29 | inhibition [15] 12% | differentiation response [16] -7.5%

N/C(Cc1ccc(Cl)cc1Cl)=N\OC(=O)c1ccc(Br)o1
inactive: percent of DMSO control GFP [1] 93.5% | GFP response vs DMSO [2] 128% | percent response of DMSO control [3] 106% | GFP response, % of DMSO [5] 43.5% | vesicle binding response [6] 224% | inhibition [7] -11.3% | superoxide response (% of plate) [8] 124% | aptamer binding inhibition [9] -2% | response [10] 6.81% | inhibition [11] -11% | response [12] 3.34% | binding (% of control) [13] 105% | efflux inhibition (fraction of control) [14] -0.39 | inhibition [15] 2% | differentiation response [16] 2.4%
52.1%: double positive events [6]
active: GFP response vs DMSO [4] 167%

Oc1ccccc1OCCOc1ccccc1OCCOc1ccccc1O
inactive: percent of DMSO control GFP [1] 100% | GFP response vs DMSO [2] 108% | percent response of DMSO control [3] 105% | GFP response vs DMSO [4] 117% | GFP response, % of DMSO [5] 110% | vesicle binding response [6] 245% | inhibition [7] 15.9% | superoxide response (% of plate) [8] 97.2% | aptamer binding inhibition [9] -2% | response [10] -15.9% | inhibition [11] 1.79% | response [12] -8.12% | binding (% of control) [13] 112% | efflux inhibition (fraction of control) [14] -0.04 | inhibition [15] 6% | differentiation response [16] -6.96%
62.1%: double positive events [6]

O=C(Cc1cccc2ccccc12)N1CC[C@@]2(O)CCCC[C@H]2C1
inactive: percent of DMSO control GFP [1] 92% | GFP response vs DMSO [2] 138% | percent response of DMSO control [3] 104% | GFP response vs DMSO [4] 85.3% | GFP response, % of DMSO [5] 85% | vesicle binding response [6] 252% | inhibition [7] 10.3% | superoxide response (% of plate) [8] 110% | aptamer binding inhibition [9] 11% | response [10] 0.11% | inhibition [11] -11.6% | response [12] 2.02% | binding (% of control) [13] 105% | efflux inhibition (fraction of control) [14] -0.24 | inhibition [15] 10% | differentiation response [16] -2.46%
62%: double positive events [6]

C[C@@H]1CCC[C@H](C)N1NC(=O)c1ccc(Cl)c(S(N)(=O)=O)c1
61.3%: double positive events [6]
active: efflux inhibition (fraction of control) [14] 0.5
inactive: percent of DMSO control GFP [1] 105% | GFP response vs DMSO [2] 106% | percent response of DMSO control [3] 107% | GFP response vs DMSO [4] 110% | GFP response, % of DMSO [5] 113% | vesicle binding response [6] 165% | inhibition [7] 4.27% | superoxide response (% of plate) [8] 91.8% | aptamer binding inhibition [9] -2% | response [10] 6.03% | inhibition [11] 2.8% | response [12] 1.78% | binding (% of control) [13] 105% | inhibition [15] -5% | differentiation response [16] -8.96%

COc1ccccc1C(=O)Nc1cc2cc(Br)ccc2oc1=O
58.5%: double positive events [6]
inactive: percent of DMSO control GFP [1] 101% | GFP response vs DMSO [2] 106% | percent response of DMSO control [3] 96% | GFP response vs DMSO [4] 99.4% | GFP response, % of DMSO [5] 101% | vesicle binding response [6] 30.4% | inhibition [7] -4.61% | superoxide response (% of plate) [8] 97.2% | aptamer binding inhibition [9] 3% | response [10] 4.22% | inhibition [11] -7.21% | response [12] -0.54% | binding (% of control) [13] 101% | efflux inhibition (fraction of control) [14] -0.47 | inhibition [15] 12% | differentiation response [16] -5.68%

CCCC(=O)Nc1ncnc2c1ncn2[C@@H]1O[C@@H]2COP(=O)(O)O[C@H]2[C@H]1OC(=O)CCC
inactive: percent of DMSO control GFP [1] 97.7% | GFP response vs DMSO [2] 130% | percent response of DMSO control [3] 97.9% | GFP response vs DMSO [4] 96.3% | GFP response, % of DMSO [5] 94.7% | vesicle binding response [6] 131% | inhibition [7] 4.52% | superoxide response (% of plate) [8] 96.8% | aptamer binding inhibition [9] 3% | response [10] -6.04% | inhibition [11] -3.95% | response [12] 1.56% | binding (% of control) [13] 98.3% | efflux inhibition (fraction of control) [14] -0.06 | inhibition [15] 7% | differentiation response [16] 5.73%
61%: double positive events [6]

COc1ccc(OC(C)C(=O)Nc2ccc([N+](=O)[O-])cc2)cc1 (stereo not given)
inactive: percent of DMSO control GFP [1] 102% | GFP response vs DMSO [2] 107% | percent response of DMSO control [3] 99.7% | GFP response vs DMSO [4] 114% | GFP response, % of DMSO [5] 97.5% | vesicle binding response [6] 249% | inhibition [7] 0.25% | superoxide response (% of plate) [8] 103% | aptamer binding inhibition [9] -3% | response [10] 1.65% | inhibition [11] -7.72% | response [12] 3.86% | binding (% of control) [13] 103% | efflux inhibition (fraction of control) [14] -0.21 | inhibition [15] 5% | differentiation response [16] 13%
65.7%: double positive events [6]
